# Measurements taken from PubChem BioAssay (NCATS).
# Results filed as inconclusive are left out. Where a call stands in place of a potency, no number is given. Calls of active or inactive are those of the source. Calls come from the whole dose curve; as a rule, active = well fitted inhibition curve with a large enough effect; inconclusive = small, poorly fitted or top-dose-only effect; inactive = no such curve, though single readings can be large or run the other way.
# Assay: P-glycoprotein substrates identified in KB-3-1 adenocarcinoma cell line, qHTS therapeutic library screen (AID 1346986); note: nearly all actives have a fitted effect of over 60% in size;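 note: potency is for cytotoxicity meaning loss of cell viability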
# Settings: KB-3-1 parental cells viability, CellTiter-Glo, 72 h; series mostly up to 44.5 µM
# Protocol: The ATP-binding cassette transporters P-glycoprotein (P-gp) is known to limit brain penetration of many chemotherapy drugs. […] We used the CellTiter-Glo viability assay to test library compounds against the parental KB-3-1 human cervical adenocarcinoma cell line and the colchicine-selected sub-line KB-8-5-11 that over-expresses P-gp. KB-8-5-11 cells were also tested in the presence of a P-gp inhibitor (tariquidar) to assess reversability of transporter-mediated resistance. Of the tested compounds, a total of 90 P-gp substrates were identified including 55 newly identified P-gp substrates. Substrates were confirmed using an orthogonal killing assay against HEK-293 cells transfected with P-gp. As exemplars, we confirmed that AT7159 (cyclin-dependent kinase inhibitor); AT9283, (Janus kinase 2/3 inhibitor); ispinesib (kinesin spindle protein inhibitor); gedatolisib (PKI-587, phosphoinositide 3-kinase/mammalian target of rampamycin inhibitor); GSK-690693 (AKT inhibitor); and KW-2478 (heat shock protein 90 inhibitor) were substrates , and direct ATPase stimulation was assessed. ABCG2 was also found to confer high levels of resistance to AT9283, GSK-690693 and gedatolisib, while ispinesib, AT7519 and KW-2478 were weaker substrates.
# The HeLa derivative cell line, KB-3-1, and its colchicine-selected, P-gp-overexpressing subline, KB-8-5-11 were maintained in DMEM with 10% FCS and Pen/Strep with glutamine at 37 degree C in 5% CO2. For KB-8-5-11 cells, colchicine was added to the medium at a concentration of 100 ng/mL. HEK-293 cells transfected with empty vector (pcDNA) or vector containing human ABCB1 (MDR-19) or ABCG2 (R-5) have been described previously (Robey, Lin, Qiu, Chan & Bates, 2011) and were maintained in EMEM supplemented with 10% FCS, Pen/Strep and glutamine with 2 mg/ml G418 to select for the expression of the transporter. Cultures were confirmed to be free of mycoplasma infection using the MycoAlert Mycoplasma Detection Kit (Lonza, Walkersville, MD). For the screen, assay medium was identical to culture medium except for KB-8-5-11 where colchicine was excluded from the medium.
# All cell lines were plated into 1536-well plates at 500 cells/well in 5 uL media. Compounds were then pinned in dose-response using a 1536-head pin tool (Kalypsis, San Diego, CA) and plates were incubated at 37 degree C in 5% CO2 for an additional 72 h. CellTiter-Glo reagent (Promega) was dispensed into the wells, incubated for 5 min and luminescence was read on a ViewLux instrument (Perkin-Elmer). Cytotoxic compounds were defined as those that yielded a curve class of -1.1, -1.2, -2.1, -2.2, -2.3, or -2.4, a maximum response of >50% and an AC50 of < 10 uM. Cherry-picked hits from screening analysis were tested with both the KB pair of cell lines, and the pcDNA (empty vector control) and MDR-19 (P-gp overexpressing) pair were tested, in the absence and presence of tariquidar.
# Potency is the fitted concentration of half-maximal effect.
Structure (SMILES),outcome,Potency
CC1(C)CC[C@]23CO[C@@]4(CCC5[C@@]6(C)CC[C@H](O[C@@H]7OC[C@H](O[C@@H]8O[C@H](CO)[C@@H](O)[C@H](O)[C@H]8O[C@@H]8OC[C@@H](O)[C@H](O)[C@H]8O)[C@H](O)[C@H]7O)[C@@](C)(CO)C6CC[C@@]5(C)[C@]4(C)CC2=O)[C@@H]3C1 (stereo not given in full),inactive [at 9.29 µM],
N#Cc1ccc2ncnc(NCCc3ccccc3)c2c1,,16.4 µM (active)
C=C1C(=O)OC[C@@H]1C/C=C(\C)CC1CC(C)C(=O)O1 (stereo not given in full),,inactive
CC1OC2OC(=O)C3(C)CC4C5(CO5)C5=CC(=O)OC(C)(C)C5=CC(=O)C4(C)C(C1=O)C23 (stereo not given),,inactive
C=C1C(=O)O[C@@H]2[C@H]1CC[C@H](C)[C@]1(CCC(=O)O1)C2(C)O (stereo not given in full),,inactive
O=c1cc(N2CCN(c3cccc(C(F)(F)F)c3)CC2)[nH]c(=O)n1C1CCCCC1,,inactive
Nc1nc(Nc2ccc3c(c2)CCC(N2CCCC2)CC3)nn1-c1cc2c(nn1)-c1ccccc1CCC2 (stereo not given),,11.6 µM (active)
COc1ccc(-c2c(C)nn3c(NCCN4CCOCC4)cc(C)nc23)cc1OC,,inactive
Cn1cc(C2=C(c3coc4ccccc34)C(=O)NC2=O)c2cc(Br)ccc21,,inactive
CCC(C)C(=O)OC12C(OC(C)=O)C(C)C3(O)C(C=C(CO)CC4(O)C(=O)C(C)=CC43)C1C2(C)C (stereo not given),,inactive
CC1(C)C2CCC(CO[C@@H]3O[C@H](CO[C@@H]4OC[C@](O)(CO)[C@H]4O)[C@@H](O)[C@H](O)[C@H]3O)C1C2 (stereo not given in full),,inactive
C=C1C(=O)OC2/C=C(\CO)CC/C=C(\C=O)C(OC)C(OC(=O)C(C)CC)C12 (stereo not given),,inactive
COc1ccc(S(=O)(=O)N2CCC[C@H]2C(=O)Nc2cc(C)cc(C)c2)cc1,,inactive
C[C@H](Nc1ncnc2nc[nH]c12)c1cc2cccc(Cl)c2c(=O)n1-c1ccccc1,,20.6 µM (active)
C=C1C(=O)OC2CC(C)C(CCC(C)O)=CCC12 (stereo not given),,inactive
CC(=O)C=C=C1C(C)(C)CC(O)CC1(C)O[C@@H]1O[C@H](CO[C@H]2OC[C@](O)(CO)[C@H]2O)[C@@H](O)[C@H](O)[C@H]1O (stereo not given in full),,inactive
COc1cc(F)c(C(C)C)cc1-c1ccc(C(F)(F)F)cc1CN1C(=O)OC(c2cc(C(F)(F)F)cc(C(F)(F)F)c2)C1C (stereo not given),,inactive
CC(C)C[C@H](CO)Nc1nc(S[C@@H](C)c2ccccc2)nc2nc(N)sc12,,inactive
CC(CCC1(O)OC2CC3C4CC=C5C[C@@H](O[C@@H]6O[C@H](CO)[C@@H](O[C@@H]7O[C@@H](C)[C@H](O)[C@@H](O)[C@H]7O)[C@H](O)[C@H]6O[C@@H]6O[C@@H](C)[C@H](O)[C@@H](O)[C@H]6O)CC[C@]5(C)C4CC[C@]3(C)[C@@]2(O)[C@@H]1C)CO[C@@H]1O[C@H](CO)[C@@H](O)[C@H](O)[C@H]1O (stereo not given in full),inactive [at 9.29 µM],
C=C1C(=O)O[C@@H]2C[C@]3(C)[C@@H](CCC(C)O)[C@@H]3C[C@H]12 (stereo not given in full),,inactive

Structure (SMILES),outcome,Potency
CN(C)c1ccc(NC(=O)NS(=O)(=O)c2ccc(Cl)cc2)cc1,,inactive
COc1cc2c(cc1O)C1(Cc3ccc4c(c3C1O)OCO4)[N+](C)([O-])CC2 (stereo not given),,inactive
C=C(C)C1=C[C@@]2(C)C(=CC1=O)CC[C@@H](O)[C@@H]2C,,inactive
O=C(CSc1nc2ccccc2c(=O)n1-c1ccccc1)Nc1ccc2c(c1)CCC2,,inactive
CN(C)c1cccc(Oc2cnc(Nc3cccc(O)c3)nc2)c1,,inactive
NC(=O)c1cccc2[nH]c(-c3ccc(C4CCCN4)cc3F)nc12 (stereo not given),,inactive
O=C(O)c1cc(N(Cc2ccc(C3CCCCC3)cc2)C(=O)c2ccc(Oc3ccccc3)cc2)ccc1O,,inactive
CCC/C=C/C(=O)O[C@H]1CC(C)(C)CC2[C@@]13[C@H](O)C[C@]1(C)[C@@]2(CCC2[C@@]4(C)CC[C@H](O[C@@H]5O[C@H](C(=O)O)[C@@H](O)[C@H](O[C@@H]6O[C@H](CO)[C@H](O)[C@H](O)[C@H]6O[C@@H]6O[C@@H](C)[C@H](O)[C@@H](O)[C@H]6O[C@@H]6OC[C@](O)(CO)[C@H]6O)[C@H]5O[C@@H]5O[C@H](CO)[C@H](O)[C@H](O)[C@H]5O)C(C)(C)C4CC[C@]21C)O[C@H]3O (stereo not given in full),inactive [at 9.29 µM],
COc1c(C)cc(NC(=O)c2nn(Cc3ccc(F)cc3)c3c2CN(C(=O)c2ccc[nH]2)C[C@]3(C)C(N)=O)cc1C,inactive [at 9.29 µM],
Cc1nc(NC(=O)N2CCC[C@H]2C(N)=O)sc1-c1ccnc(C(C)(C)C(F)(F)F)c1,,11.6 µM (active)
CCOC(=O)CCNc1cc(N2CCc3ccccc3CC2)nc(-c2cccnc2)n1,,inactive
COc1ccc(CN2CCN(CCCSc3cc(C(C)(C)C)c(O)c(C(C)(C)C)c3)CC2)c(OC)c1OC,inactive [at 9.29 µM],
Cc1cc2c(F)c(Oc3ncnn4cc(OCC(C)OC(=O)C(C)N)c(C)c34)ccc2[nH]1 (stereo not given),,16.4 µM (active)
C=C1C(=O)OC2/C=C(\CO)CC/C=C(\C=O)C(O)C(OC(=O)C(C)CC)C12 (stereo not given),,inactive
Cn1ncnc1[C@@H]1c2n[nH]c(=O)c3cc(F)cc(c23)N[C@H]1c1ccc(F)cc1,,inactive
COc1ccc(NC(=O)C2C[C@H](C)CC[C@H]2C(C)C)cc1 (stereo not given in full),,inactive
Cc1nc(NC(=O)N2CCCC2C(N)=O)sc1-c1ccnc(C(C)(C)C(F)(F)F)c1 (stereo not given),,23.1 µM (active)
CCN1CCN(Cc2ccc(NC(=O)c3ccc(C)c(Oc4ccnc5[nH]ccc45)c3)cc2C(F)(F)F)CC1,,16.4 µM (active)
COc1cccc(OCCCN)c1-c1cc(Nc2cnc(C#N)cn2)n[nH]1,,0.146 µM (active)
COc1ccc(C2=NC(c3ccc(Cl)cc3)C(c3ccc(Cl)cc3)N2C(=O)N2CCNC(=O)C2)c(OC(C)C)c1 (stereo not given),,inactive
